Assay outcomes deposited in PubChem BioAssay by National Center for Advancing Translational Sciences (NCATS).
DRD3 antagonist: antagonists of human D3 dopamine receptor; max response, negative = inhibition, %; 360,000 tested, 2.5% active; P35462; D3R cells, DiscoveRx beta-arrestin luminescence, antagonist mode; stronger effect = lower value; in the data active = max response below about -50%; inconclusive = no clear call, values can overlap the other calls; note: % is set by controls: 0 for no effect and ±100 for the full control effect
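Cells plated overnight at 1500 cells/well, then exposed to library compounds with dopamine controls for 90 minutes at 37 degrees C. DiscoveRx reagent added for 30–60 minutes at room temperature; luminescence read, quantitative HTS format.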
Mm-Cpn inhibitor: blocks the Methanococcus maripaludis chaperonin Mm-Cpn; AID 504842; Potency, µM (doses to about 76.9 µM), for inactives: at the top dose activity, negative = inhibition, hits mostly inhibitors; 330,000 tested, 0.031% active; purified Mm-Cpn ATPase, ADP Transcreener TR-FRET; active = well fitted inhibition curve with a large enough effect; inconclusive = small, poorly fitted or top-dose-only effect; note: potency is the fitted concentration of half-maximal effect; % is set by controls: 0 for no effect and ±100 for the full control effect; nearly all actives have a fitted effect of over 80% in size
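ATPase turnover read by TR-FRET ADP competition (Eu cryptate antibody/ADP-d2, 665/590 nm): 10uM ATP final, 25nM Mm-CPN final, 30 min 37degC after 10-min compound preincubation, pH 7.4 Tris/KCl/MgCl2/DTT buffer.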
Rango release inh: prevents RanGTP from dissociating the Rango-importin beta complex. O95149+P62826. Biochemical FRET Rango-importin beta, RanGTP-induced dissociation. Potency, µM (titrated, usually from 46.1 µM), for inactives: at the top dose activity change, negative = inhibition. 340,000 tested, 0.071% active; note: potency is the fitted concentration of half-maximal effect; % of control where 0% means no effect; nearly all actives have a fitted effect of over 45% in size
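Rango (0.1 uM)–importin beta (0.25 uM) complex; RanGTP-RCC1 trigger; 45 min RT; CFP/YFP FRET read.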
D3 ag: activates the human D3 dopamine receptor; P35462; D3R DiscoveRx beta-arrestin cells, luminescence, 90 min; 410,000 tested, 0.58% active; max activation, %; AID 652048; in the data active = max activation above about 30%; note: 0% is about no effect
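Agonist mode: compounds and dopamine controls were applied to plated cells for 90 min at 37 degrees C after an overnight attachment at 1500 cells/well. Luminescent read-out followed 30 - 60 minutes at room temperature with DiscoveRx detection reagent.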
Rango complex inh: inhibitors of Rango-importin beta complex formation. Q14974. Rango CFP/YFP FRET sensor + importin beta, 45 min. Potency, µM (top dose mostly 92.2 µM), without a hit: top-dose inhibition of complex formation. 340,000 tested, 0.031% active;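 note: potency is the fitted concentration of half-maximal effect; 0% = DMSO wells and 100% = buffer wells lacking importin beta; nearly all actives have a fitted effect of over 15% in size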
Target sequence (Q14974 whole entry, looked up): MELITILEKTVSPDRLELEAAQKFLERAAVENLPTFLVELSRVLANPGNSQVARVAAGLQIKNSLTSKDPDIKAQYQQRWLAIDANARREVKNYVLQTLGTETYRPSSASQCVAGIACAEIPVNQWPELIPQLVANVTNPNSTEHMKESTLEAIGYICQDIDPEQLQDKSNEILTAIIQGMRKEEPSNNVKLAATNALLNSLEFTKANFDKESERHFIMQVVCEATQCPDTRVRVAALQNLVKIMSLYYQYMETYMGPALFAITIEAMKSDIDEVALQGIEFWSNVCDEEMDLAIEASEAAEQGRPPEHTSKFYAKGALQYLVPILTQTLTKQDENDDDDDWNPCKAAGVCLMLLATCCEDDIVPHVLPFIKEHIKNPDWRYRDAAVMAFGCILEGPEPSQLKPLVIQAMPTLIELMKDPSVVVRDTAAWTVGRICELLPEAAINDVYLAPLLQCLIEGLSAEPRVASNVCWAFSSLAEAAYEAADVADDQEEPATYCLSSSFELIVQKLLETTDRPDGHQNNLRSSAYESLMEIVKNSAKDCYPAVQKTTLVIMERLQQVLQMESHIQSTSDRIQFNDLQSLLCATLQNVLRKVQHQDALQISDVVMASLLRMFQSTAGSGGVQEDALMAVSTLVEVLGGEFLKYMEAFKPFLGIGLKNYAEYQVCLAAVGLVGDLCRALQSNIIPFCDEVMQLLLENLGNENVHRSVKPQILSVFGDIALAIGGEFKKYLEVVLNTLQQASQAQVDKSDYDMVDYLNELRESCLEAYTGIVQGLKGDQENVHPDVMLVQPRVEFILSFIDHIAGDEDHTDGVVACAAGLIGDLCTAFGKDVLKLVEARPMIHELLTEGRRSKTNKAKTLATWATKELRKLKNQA
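Inhibition scored from the CFP 486 nm/YFP 530 nm FRET ratio 45 min after adding 0.125 microM importin beta to 50 nM Rango biosensor preincubated 5 min with compound (room temperature, PBS with DTT, Tween-20, BSA). No-importin wells as positive control.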
TSG101-PTAP inh: blocks PTAP/TSG101 interaction to inhibit HIV-1 budding. Fluorescence polarization, FITC-PTAP peptide / Tsg101 binding. Potency, µM (doses to about 115 µM), for the others: at the top dose activity change, negative = inhibition, actives largely listed as inhibitors. 340,000 tested, under 10 active. AID 493005; active = well fitted inhibition curve with a large enough effect in the main read-out, with a control signal flat, not every such curve was filed as active; inconclusive = small, poorly fitted or top-dose-only effect, or effect the other way, or a change in a side signal; inactive = no such curve, though single readings can be large or run the other way; note: potency is the fitted concentration of half-maximal effect; % of control where 0% means no effect
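Fluorescence anisotropy tracks displacement of a FITC-tagged PTAP peptide (50 nM) from the Tsg101 binding domain (10 uM), following a 20 min room-temperature incubation at pH 7.5.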
* marks the source's active call; other numbers are inactive results; ? = inconclusive; / = no result given; [ ] = remark or other dose. Rows were chosen to be rich in hits. Some 2.9% of all compounds tested hit in one or more screens of this group. Unless noted, calls come from the whole dose curve.

SMILES	DRD3 antagonist	Mm-Cpn inhibitor	Rango release inh	D3 ag	Rango complex inh	TSG101-PTAP inh
C=CCc1cc(OC)ccc1OCCOCCC(C(=O)OCC)C(=O)OCC	2	-2%	3%	7	-2%	-2%
COc1cc(OC)c(OC)cc1/C=C/c1nc2cc3ccccc3cc2c(=O)n1-c1ccccc1Br	/	/	/	7	/	/
Cc1ccc2ccc(C(Nc3cccc(C(F)(F)F)c3)c3cccnc3)c(O)c2n1 (stereo not given)	-127*	0%	16%	-18	-2%	-1%
COc1ccc(CCNC(=O)CCc2c(C)nc3c(c(C)nn3-c3ccccc3)c2C)c(OC)c1	/	/	/	-2	/	/
O=C1OC2(c3ccc(O)cc3Oc3cc(O)ccc32)c2ccccc21	/	/	/	30*	/	/
CCCn1c(C(C)Nc2nc(-c3ccc(C)cc3)cs2)nc2ccccc21 (stereo not given)	5	0%	1%	-15	1%	0%
CCOC(=O)N1CCN(C2CC(=O)N(c3ccc(F)cc3)C2=O)CC1 (stereo not given)	13	-1%	-7%	2	0%	-5%
c1ccc(OCc2nn3c(-c4n[nH]c5c4CCC5)nnc3s2)cc1	-52*	1%	-1%	7	-6%	-2%
O=C(Nc1ccccc1)OC(CN1CCCCC1)C(F)(F)F (stereo not given)	-14	?	30%	4	2%	-3%
Cc1ccc(CN2COc3ccc4c(-c5ccccc5)cc(=O)oc4c3C2)cc1	/	/	/	-12	/	/
Cc1c(C(c2cccc([N+](=O)[O-])c2O)c2c(C)n(C)n(-c3ccccc3)c2=O)c(=O)n(-c2ccccc2)n1C	-23	0%	-10%	-8	4%	/
O=C(Nc1ccccc1C(=O)OCc1cc(=O)n2ccsc2n1)c1ccc(Cl)cc1	/	/	/	-7	/	/
Cn1c(CN2CCCC2)nc2cc(NS(=O)(=O)c3ccc(Cl)cc3)ccc21	-104*	0%	-4%	-19	-3%	0%
Nc1nc(N)c(N=Nc2ccccc2)c(=O)[nH]1	-5	/	-9%	-12	-2%	-9%
Cn1nnnc1Sc1ncnc2scc(-c3ccc(F)cc3)c12	-57*	-13%	-19%	5	10%	-8%
Cc1ccc(S(=O)(=O)CC(CN2CCCCC2)N2CCCCC2)cc1 (stereo not given)	-68*	-5%	0%	-14	1%	-1%
CC(C)Nc1nc(Cl)nc(N(C#N)CN2C(=O)c3ccccc3S2(=O)=O)n1	-25	-1%	-10%	-21	-2%	-4%
COc1ccc(OC)c(NC(=O)CCc2c(C)nn(-c3ccc(N4CCCC4)nn3)c2C)c1	/	/	/	8	/	/
CC(=O)c1ccc2c(c1)N(CCCN(C)C)c1ccccc1S2	-108*	/	-7%	-96	0%	-5%
O=C(O)c1ccc(NC2=C/C(=N/S(=O)(=O)c3cccs3)c3ccccc3C2=O)cc1	-84*	/	/	-21	/	/
COc1ccc(-n2c(=O)c3ccc(C(=O)NCc4ccc(C)cc4)cc3n(CC(=O)Nc3ccc(F)cc3)c2=O)cc1	/	/	/	5	/	/
CN(C)c1ccc(C(=O)Nc2c(C(=O)NC(C)(C)C)oc3ccccc23)cc1	/	/	/	-11	/	/
CC(C#N)(Nc1ccc(Cl)cc1)c1cccnc1 (stereo not given)	-61*	0%	16%	-18	1%	-4%
CC1(C(=O)NC2CCN(Cc3ccccc3)CC2)CCN1CCc1ccccc1 (stereo not given)	-85*	/	/	-21	/	/
O=C1c2ccccc2NC(c2c(Cl)cccc2Cl)N1Cc1ccccc1 (stereo not given)	-25	-3%	0%	-2	-1%	-8%
SMILES	DRD3 antagonist	Mm-Cpn inhibitor	Rango release inh	D3 ag	Rango complex inh	TSG101-PTAP inh
CC[C@]1(O)C[C@H]2CN(CCc3c([nH]c4ccccc34)[C@@](C(=O)OC)(c3cc4c(cc3OC)N(C=O)[C@H]3[C@@](O)(C(=O)OC)[C@H](OC(C)=O)[C@]5(CC)C=CCN6CC[C@]43[C@@H]65)C2)C1	/	/	/	-3	/	/
O=C(COc1ccc(Cl)cc1Cl)N/N=C/c1ccc[nH]1	-1	0%	-10%	-2	0%	-5%
CCOC(=O)c1nnc2cc(-c3ccccc3)nn2c1C	-74*	1%	1%	8	4%	-2%
COc1ccc2c(C)cc(=O)oc2c1OCC(O)CN1CCOCC1 (stereo not given)	0	/	/	-18	/	/
OC(CCN1CCCCC1)(c1ccccc1)C1CC2C=CC1C2 (stereo not given)	/	/	/	-15	/	/
COc1ccccc1N1CCN(CCCCN2C(=O)C3CCCN3C2=O)CC1 (stereo not given)	-87*	/	1%	-18	3%	-3%
CN1CCN(C(=O)C23CC4CC(C)(CC(C)(C4)C2)C3)CC1	-71*	0%	-3%	-21	?	-2%
CCOc1ccccc1OCCN1CCC(Cc2ccccc2)CC1	-99*	2%	-7%	-38	1%	3%
COc1cc([C@@H]2c3cc4c(cc3C(O[C@@H]3O[C@@H]5CO[C@@H](C)O[C@H]5[C@H](O)[C@H]3O)C3COC(=O)[C@@H]32)OCO4)cc(OC)c1OP(=O)(O)O (stereo not given in full)	/	/	/	-6	/	/
COc1ccc(C(CNC(=O)c2cccc(NC(=O)c3cccs3)c2)N2CCCC2)cc1 (stereo not given)	-82*	-1%	6%	-18	-1%	-3%
Cc1nn(-c2ccc(F)cc2)c(-n2cccc2)c1C(=O)N1CCN(c2ccccc2F)CC1	/	/	/	3	/	/
Cc1ccc2onc(CNC(=O)NCc3cccc(Cl)c3)c2c1	/	/	/	4	/	/
CC(CN1CCOCC1)OC(=O)c1ccc(Br)cc1 (stereo not given)	-67*	0%	-3%	-18	-1%	-1%
CC(C)(C)c1ccc(C(O)CCCN2CCC(C(O)(c3ccccc3)c3ccccc3)CC2)cc1 (stereo not given)	-60*	0%[15.4 µM]	-9%	-63	-5%	2%
Cc1c(C(=O)Nc2ccc(F)cc2)oc2ccc(S(=O)(=O)N3CCCC3)cc12	0	-15%	-4%	1	-6%	-8%
O=C(Nc1cccc(Cl)c1)c1ccc2nc(Cc3ccccc3)oc2c1	/	/	/	-18	/	/
CCOC(=O)C1CCN(CC(=O)Nc2c(C(=O)OC)[nH]c3ccc(Cl)cc23)CC1	-3	0%	3%	13	0%	-4%
CCOC(=O)C1CCCN(Cc2ccc(O)c(OC)c2)C1 (stereo not given)	?	1%	3%	-10	0%	-5%
Cc1c(C(=O)N(C)C)sc(NC(=O)c2cc([N+](=O)[O-])cc([N+](=O)[O-])c2)c1C#N	-91*	2%	7%	-3	-6%	-5%
Cc1ccc(OCCCCN2CCCC(C)C2)c([N+](=O)[O-])c1 (stereo not given)	-80*	-5%	1%	-18	-5%	-3%
CCN1CCN(c2nc3ccccc3n3cnnc23)CC1	-70*	3%	4%	-22	-3%	0%
